# From PubChem BioAssay
# Active and inactive are the calls of the source. Unless noted, how the calls were made is not given here.
# Legend:
# [1] = test system: Wnt5a (protein binding on small-molecule microarray); test: Wnt5a binders on small-molecule microarray, primary screen, biophysical, 635/667 nm fluorescence (AID 1142); details: 635 nm fluorescence, higher = more signal;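 further: fluorescence read at 667 nm with signal to noise per printed feature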
# [2] = cell viability in Huh7 cells, primary screen, cytotoxicity control for HCV replication inhibitor project, CellTiter-Glo luminescence, basal, 48 h (AID 1143); details: Huh7 HCV replicon, higher = more signal, called active from +8 up or from −8 down;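 further: Huh7 hepatoma cells carrying a hepatitis C replication reporter with no stimulus; test concentration not given here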
# [3] = P. aeruginosa biofilm formation inhibitors, primary screen, PAO1 strain, BacTiter-Glo luminescence, LB-PBS (AID 1144); details: 12 h, higher = more signal
# [4] = CREB reporter modulators without forskolin, primary screen, cell-based, PC12, CRE-LacZ reporter, unstimulated (AID 1145); details: no forskolin, luminescence, 4.5 h, higher = more signal, called active from +8 up or from −8 down
# [5] = CREB reporter modulators under forskolin, primary screen, cell-based, PC12, CRE-LacZ reporter, forskolin-stimulated (AID 1146); details: luminescence, 4.5 h, higher = more signal, called active from +8 up or from −8 down;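 further: PC12 cells with 6xCRE LacZ reporter stimulated by forskolin 10 µM; beta-galactosidase reporter signal reflecting CREB driven transcription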
# [6] = biological target: Streptavidin (Streptomyces avidinii) (UniProt P22629); test: streptavidin binders on small-molecule microarray, primary screen, artefact control for SMM compound annotation, biophysical, 635/667 nm fluorescence (AID 1147); details: streptavidin binding, higher = more signal;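 further: signal reflects streptavidin binding to arrayed compounds as a control protein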
# Chain of Streptavidin (Streptomyces avidinii) (P22629 whole entry, looked up): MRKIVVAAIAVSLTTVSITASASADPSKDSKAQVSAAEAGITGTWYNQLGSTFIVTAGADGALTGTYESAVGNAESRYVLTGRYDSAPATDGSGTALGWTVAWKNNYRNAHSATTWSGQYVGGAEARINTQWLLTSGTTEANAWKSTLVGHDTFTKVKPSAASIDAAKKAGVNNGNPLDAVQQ
# [7] = small-molecule binders of probe aInhba, primary screen, biochemical, small-molecule microarray, 635/667 nm fluorescence (AID 1148); details: higher = more signal;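 further: score merges 667nm spot fluorescence with signal-to-noise for antibody binding to printed compounds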
# Torsin-1A (Homo sapiens) [8] = biological target: Torsin-1A (Homo sapiens) (UniProt O14656); test: torsin A binders from cell lysate, primary screen, small-molecule microarray, wild-type, 635/667 nm (AID 1149); details: COS7 hTOR1A-WT lysate, 635 nm fluorescence, higher = more signal
# Chain of Torsin-1A (Homo sapiens) (O14656 whole entry, looked up): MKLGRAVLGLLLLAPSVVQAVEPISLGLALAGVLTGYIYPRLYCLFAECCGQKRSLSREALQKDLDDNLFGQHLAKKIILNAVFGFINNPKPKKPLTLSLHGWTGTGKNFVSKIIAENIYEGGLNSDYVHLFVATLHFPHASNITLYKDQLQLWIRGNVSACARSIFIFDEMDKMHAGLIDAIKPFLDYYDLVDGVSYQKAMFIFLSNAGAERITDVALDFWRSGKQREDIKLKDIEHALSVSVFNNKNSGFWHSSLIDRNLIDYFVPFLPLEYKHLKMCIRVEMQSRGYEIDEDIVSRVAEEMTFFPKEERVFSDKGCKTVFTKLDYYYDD
# Torsin-1A (Homo sapiens) [9] = biological target: Torsin-1A (Homo sapiens) (UniProt O14656); test: small-molecule binders of mutant TOR1A in lysate, primary screen, cell lysate, small-molecule microarray, COS7 lysate, 635/667 nm fluorescence (AID 1150); details: COS7 hTOR1A mutant lysate, 635 nm fluorescence, higher = more signal;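 further: score pools 667 nm emission and signal to noise measuring lysate protein binding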
# [10] = test system: Sonic hedgehog protein (Shh); test: small-molecule binders of Shh protein, primary screen, biochemical, small-molecule microarray, 635/667 nm fluorescence (AID 1151); details: small-molecule microarray binding, 635 nm fluorescence; higher = more signal;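 further: Shh protein binding to compounds spotted on small-molecule microarray slides; score combines spot fluorescence intensity with signal-to-noise across triplicate slides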
# [11] = E. coli DRC41 culture turbidity changes, primary screen, E. coli filamentation inducer project, strain DRC41, OD650, 48 h (AID 1152);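 further: E. coli MC1000 strain DRC41 lacking acrAB efflux pump and sulA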; details: E. coli DRC41 (acrAB sulA), higher = more signal, called active from +8 up or from −8 down
# [12] = small-molecule binders of probe aLefty1, primary screen, biochemical, small-molecule microarray, 635/667 nm fluorescence (AID 1153); details: higher = more signal;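 further: score merges spot fluorescence with signal-to-noise ratio from the scanned slide images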
# [13] = PSAC antagonists in infected red cells, primary screen, cell-based, P. falciparum Indochina, OD700, 1 h (AID 1154); details: P. falciparum Indochina infected RBC osmotic lysis, higher = more signal, called active from +8 up or from −8 down
# [14] = PSAC antagonists in infected red cells, primary screen, cell-based, P. falciparum Indochina, OD700, 2 h (AID 1155);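 further: lysis reports solute entry through the parasite surface anion channel PSAC; channel blockers reduce lysis of infected cells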; details: P. falciparum Indochina infected erythrocytes, osmotic lysis OD700; higher = more signal, called active from +8 up or from −8 down
# [15] = osmotic lysis modulators in infected erythrocytes, primary screen, PSAC antagonist project, cell-based, P. falciparum Indochina, OD700, 3 h (AID 1156); details: higher = more signal, called active from +8 up or from −8 down
# [16] = PSAC antagonists in infected red cells, primary screen, cell-based, P. falciparum Indochina, OD700, 18 h (AID 1157); details: P. falciparum Indochina infected erythrocytes, osmotic lysis OD700, 18 h; higher = more signal, called active from +8 up or from −8 down
# [17] = modulators of S6 phosphorylation in cells, primary screen, cell-based, A549, cytoblot, luminescence, serum-stimulated (AID 1158); details: A549 phospho-S6 cytoblot, 5 h, higher = more signal;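 further: serum-stimulated A549 lung adenocarcinoma cells; signal is phosphorylated S6 detected by cytoblot immunostaining with HRP secondary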
# [18] = biological target: NADPH oxidase 2 (Homo sapiens) (UniProt P04839); test: NOX2-dependent H2O2 signal modulators, primary screen, NOX inhibitor project, cell-based, HEK293-NOX2, PMA-stimulated, Amplex Red fluorescence (AID 1159); details: 45 min, higher = more signal, called active from +8 up or from −8 down; further: test concentration not given here
# Chain of NADPH oxidase 2 (Homo sapiens) (P04839 whole entry, looked up): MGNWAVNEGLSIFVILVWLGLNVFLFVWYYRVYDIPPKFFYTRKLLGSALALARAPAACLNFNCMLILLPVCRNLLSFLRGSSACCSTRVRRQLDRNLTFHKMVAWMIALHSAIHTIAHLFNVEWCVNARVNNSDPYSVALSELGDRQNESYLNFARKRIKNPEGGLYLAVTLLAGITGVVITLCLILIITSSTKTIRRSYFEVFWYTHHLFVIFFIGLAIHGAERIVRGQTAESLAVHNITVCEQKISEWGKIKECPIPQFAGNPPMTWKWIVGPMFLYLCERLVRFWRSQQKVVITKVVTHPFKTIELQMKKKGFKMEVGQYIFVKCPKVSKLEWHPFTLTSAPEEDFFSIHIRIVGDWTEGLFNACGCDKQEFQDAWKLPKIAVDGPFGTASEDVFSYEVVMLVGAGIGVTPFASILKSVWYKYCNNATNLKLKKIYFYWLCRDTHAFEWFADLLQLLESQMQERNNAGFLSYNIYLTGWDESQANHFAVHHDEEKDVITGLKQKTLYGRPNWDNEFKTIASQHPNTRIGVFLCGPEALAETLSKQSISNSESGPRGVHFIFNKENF
# [19] = biological target: NADPH oxidase 4 (Homo sapiens) (UniProt Q9NPH5); test: NOX4-dependent H2O2 signal modulators, primary screen, NOX inhibitor project, cell-based, HEK293-NOX4, tetracycline-induced, Amplex Red fluorescence (AID 1160); details: 45 min, higher = more signal, called active from +8 up or from −8 down
# Chain of NADPH oxidase 4 (Homo sapiens) (Q9NPH5 whole entry, looked up): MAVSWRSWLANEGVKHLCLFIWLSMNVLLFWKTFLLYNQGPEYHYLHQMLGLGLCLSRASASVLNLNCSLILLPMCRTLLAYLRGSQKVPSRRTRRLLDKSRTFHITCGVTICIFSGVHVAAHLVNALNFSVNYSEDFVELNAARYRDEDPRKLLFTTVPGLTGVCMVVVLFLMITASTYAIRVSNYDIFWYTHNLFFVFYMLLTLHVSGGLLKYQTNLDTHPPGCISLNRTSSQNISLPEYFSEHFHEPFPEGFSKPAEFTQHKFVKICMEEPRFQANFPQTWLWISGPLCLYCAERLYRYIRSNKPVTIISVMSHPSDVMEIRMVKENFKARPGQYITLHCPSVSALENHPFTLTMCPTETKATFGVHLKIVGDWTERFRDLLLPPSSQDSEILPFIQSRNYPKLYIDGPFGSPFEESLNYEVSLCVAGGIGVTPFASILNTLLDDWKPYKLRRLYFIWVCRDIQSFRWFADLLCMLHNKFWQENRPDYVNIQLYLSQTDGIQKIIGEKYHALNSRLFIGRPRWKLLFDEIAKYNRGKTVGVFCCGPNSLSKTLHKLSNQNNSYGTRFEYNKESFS
# [20] = biological target: NADPH oxidase 5 (Homo sapiens) (UniProt Q96PH1); test: NOX5-dependent H2O2 signal modulators, primary screen, NOX inhibitor project, cell-based, HEK293-NOX5, Amplex Red fluorescence (AID 1161); details: HEK293-NOX5, ionomycin, 45 min, higher = more signal
# Chain of NADPH oxidase 5 (Homo sapiens) (Q96PH1 whole entry, looked up): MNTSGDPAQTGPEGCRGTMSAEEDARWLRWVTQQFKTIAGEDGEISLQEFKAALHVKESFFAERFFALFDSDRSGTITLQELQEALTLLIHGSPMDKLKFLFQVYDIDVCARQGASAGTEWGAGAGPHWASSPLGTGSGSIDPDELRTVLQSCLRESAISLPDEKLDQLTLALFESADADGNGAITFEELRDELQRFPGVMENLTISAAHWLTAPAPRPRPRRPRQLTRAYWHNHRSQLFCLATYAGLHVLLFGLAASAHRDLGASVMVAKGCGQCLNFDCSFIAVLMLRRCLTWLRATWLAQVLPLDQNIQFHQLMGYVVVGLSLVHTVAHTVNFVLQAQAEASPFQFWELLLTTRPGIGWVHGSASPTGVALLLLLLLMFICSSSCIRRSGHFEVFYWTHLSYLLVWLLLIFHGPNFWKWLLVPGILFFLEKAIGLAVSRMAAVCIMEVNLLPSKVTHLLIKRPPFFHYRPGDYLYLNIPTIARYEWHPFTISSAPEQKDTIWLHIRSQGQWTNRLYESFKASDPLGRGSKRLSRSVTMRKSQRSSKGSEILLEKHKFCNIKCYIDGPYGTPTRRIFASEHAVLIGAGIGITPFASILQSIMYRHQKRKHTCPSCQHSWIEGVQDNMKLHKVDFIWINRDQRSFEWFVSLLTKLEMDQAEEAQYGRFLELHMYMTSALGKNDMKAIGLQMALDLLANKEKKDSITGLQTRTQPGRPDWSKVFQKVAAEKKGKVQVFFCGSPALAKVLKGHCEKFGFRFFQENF
smiles,measurement,setting,value
CCOC(=O)[C@H](CC(C)C)NC(=O)CCC1CC(OC(=O)NCCc2ccc(F)cc2)CC2(CCCC(COC(=O)NCc3cccc(C(F)(F)F)c3)O2)O1 (stereo not given in full),composite z-score,[1],0.0465
same,z-score,[2],0.215 (inactive)
same,z-score,[3],0.074 (inactive)
same,z-score,[4],-0.437 (inactive)
same,z-score,[5],0.257 (inactive)
same,composite z-score,[6],0.0808
same,composite z-score,[7],-0.0762
same,composite z-score,Torsin-1A (Homo sapiens) [8],0.0857
same,composite z-score,Torsin-1A (Homo sapiens) [9],0.147
same,composite z-score,[10],0.909
same,z-score,[11],0.265 (inactive)
same,composite z-score,[12],0.0437
same,z-score,[13],6.76 (inactive)
same,z-score,[14],0.968 (inactive)
same,z-score,[15],0.0716 (inactive)
same,z-score,[16],0.127 (inactive)
same,z-score,[17],-0.276
same,z-score,[18],0.61 (inactive)
same,z-score,[19],0.703 (inactive)
same,z-score,[20],0.401
COC(=O)C1=C(C)N(Cc2ccccc2)C2=C3C(=O)OCC[C@@H]3[C@@](O)(C(=O)OC)C(=O)N2[C@@H]1c1ccccc1,composite z-score,[1],0.226
same,z-score,[2],-0.0119 (inactive)
same,z-score,[3],-0.356 (inactive)
same,z-score,[4],4.9 (inactive)
same,z-score,[5],-1.1 (inactive)
same,composite z-score,[6],0.299
same,composite z-score,[7],-0.0221
same,composite z-score,Torsin-1A (Homo sapiens) [8],-0.154
same,composite z-score,Torsin-1A (Homo sapiens) [9],0.319
same,composite z-score,[10],0.404
same,z-score,[11],0.884 (inactive)
same,composite z-score,[12],-0.286
same,z-score,[13],0.121 (inactive)
same,z-score,[14],0.132 (inactive)
same,z-score,[15],0.0954 (inactive)
same,z-score,[16],0.126 (inactive)
same,z-score,[17],0.0012
same,z-score,[18],0.0769 (inactive)
same,z-score,[19],-0.0428 (inactive)
same,z-score,[20],0.251
CCO[C@H](c1cc(OC)cc([N+](=O)[O-])c1OC)[C@H](C)[C@@H](OC)[C@H](C)C=CCC(=O)OC,composite z-score,[1],0.018
same,z-score,[2],-0.267 (inactive)
same,z-score,[3],-0.378 (inactive)
same,z-score,[4],0.0246 (inactive)
same,z-score,[5],-0.183 (inactive)
same,composite z-score,[6],-0.0837
same,composite z-score,[7],-0.183
same,composite z-score,Torsin-1A (Homo sapiens) [8],0.388
same,composite z-score,Torsin-1A (Homo sapiens) [9],0.294
same,composite z-score,[10],0.628
same,z-score,[11],-0.321 (inactive)
same,composite z-score,[12],0.0367
same,z-score,[13],2.26 (inactive)
same,z-score,[14],0.282 (inactive)
same,z-score,[15],0.528 (inactive)
same,z-score,[16],0.318 (inactive)
same,z-score,[17],-0.421
same,z-score,[18],-1.73 (inactive)
same,z-score,[19],-0.442 (inactive)
same,z-score,[20],-1.11
CC(C)(C)N1C(=O)[C@H]2[C@H]3[C@H](O)[C@H](O)CC(=NNC(=O)OCc4ccccc4)[C@@H]3CC[C@H]2C1=O,composite z-score,[1],-0.0841
same,z-score,[2],0.633 (inactive)
same,z-score,[3],-0.0893 (inactive)
same,z-score,[4],-0.0258 (inactive)
same,z-score,[5],0.314 (inactive)
same,composite z-score,[6],0.171
same,composite z-score,[7],-0.13
same,composite z-score,Torsin-1A (Homo sapiens) [8],0.472
same,composite z-score,Torsin-1A (Homo sapiens) [9],0.322
same,composite z-score,[10],0.226
same,z-score,[11],0.323 (inactive)
same,composite z-score,[12],-0.153
same,z-score,[13],0.0391 (inactive)
same,z-score,[14],0.193 (inactive)
same,z-score,[15],-0.279 (inactive)
same,z-score,[16],-0.385 (inactive)
same,z-score,[17],-0.731
same,z-score,[18],0.788 (inactive)
same,z-score,[19],0.739 (inactive)
same,z-score,[20],0.0356
O=C1[C@H]2[C@H]3[C@H](O)[C@H](O)CC(=NOC[C@@H](O)COCc4ccco4)[C@@H]3CC[C@H]2C(=O)N1C1CCCCC1,composite z-score,[1],0.124
same,z-score,[2],-0.234 (inactive)
same,z-score,[3],0.321 (inactive)
same,z-score,[4],3.23 (inactive)
same,z-score,[5],0.148 (inactive)
same,composite z-score,[6],-0.256
same,composite z-score,[7],-0.195
same,composite z-score,Torsin-1A (Homo sapiens) [8],3.38
same,composite z-score,Torsin-1A (Homo sapiens) [9],1.25
same,composite z-score,[10],1.94
same,z-score,[11],0.38 (inactive)
same,composite z-score,[12],0.0616
same,z-score,[13],7.07 (inactive)
same,z-score,[14],0.409 (inactive)
same,z-score,[15],0.347 (inactive)
same,z-score,[16],0.329 (inactive)
same,z-score,[17],-0.9
same,z-score,[18],-0.0721 (inactive)
same,z-score,[19],0.721 (inactive)
same,z-score,[20],0.475
CCOC(=O)[C@H](CC(C)C)NC(=O)CCC1CC(OC(=O)NCCc2ccc(F)cc2)CC2(CCCC(COC(=O)NCCOC)O2)O1 (stereo not given in full),composite z-score,[1],0.441
same,z-score,[2],-0.127 (inactive)
same,z-score,[3],0.045 (inactive)
same,z-score,[4],0.198 (inactive)
same,z-score,[5],0.0489 (inactive)
same,composite z-score,[6],0.581
same,composite z-score,[7],-0.215
same,composite z-score,Torsin-1A (Homo sapiens) [8],0.441
same,composite z-score,Torsin-1A (Homo sapiens) [9],0.259
same,composite z-score,[10],1.53
same,z-score,[11],-1.39 (inactive)
same,composite z-score,[12],-0.198
same,z-score,[13],3.18 (inactive)
same,z-score,[14],0.621 (inactive)
same,z-score,[15],0.0768 (inactive)
same,z-score,[16],-0.0213 (inactive)
same,z-score,[17],-0.474
same,z-score,[18],-0.25 (inactive)
same,z-score,[19],0.998 (inactive)
same,z-score,[20],1.19
C=CC[C@@H]1C=C[C@H](ON=C(C)CCN2CCCc3nc(C)c(C)cc32)[C@@H](CO)O1,composite z-score,[1],0.621
same,z-score,[2],-0.686 (inactive)
same,z-score,[3],-0.0889 (inactive)
same,z-score,[4],-0.0824 (inactive)
same,z-score,[5],-0.299 (inactive)
same,composite z-score,[6],0.182
same,composite z-score,[7],0.528
same,composite z-score,Torsin-1A (Homo sapiens) [8],2.17
same,composite z-score,Torsin-1A (Homo sapiens) [9],2.07
same,composite z-score,[10],1.66
same,z-score,[11],0.579 (inactive)
same,composite z-score,[12],0.97
same,z-score,[13],3.7 (inactive)
same,z-score,[14],0.327 (inactive)
same,z-score,[15],0.206 (inactive)
same,z-score,[16],0.562 (inactive)
same,z-score,[17],-1.04
same,z-score,[18],-0.297 (inactive)
same,z-score,[19],-0.0344 (inactive)
same,z-score,[20],-0.473
CCOC(=O)[C@H](CC(C)C)NC(=O)CCC1CC(OC(=O)NCCc2ccc(F)cc2)CC2(CCCC(COC(=O)NCc3cccc4ccccc34)O2)O1 (stereo not given in full),composite z-score,[1],-0.165
same,z-score,[2],-0.731 (inactive)
same,z-score,[3],-0.596 (inactive)
same,z-score,[4],-0.889 (inactive)
same,z-score,[5],1.01 (inactive)
same,composite z-score,[6],1.57
same,composite z-score,[7],-0.131
same,composite z-score,Torsin-1A (Homo sapiens) [8],-0.169
same,composite z-score,Torsin-1A (Homo sapiens) [9],0.184
same,composite z-score,[10],0.601
same,z-score,[11],-0.14 (inactive)
same,composite z-score,[12],-0.147
same,z-score,[13],15.2 (active)
same,z-score,[14],3.27 (inactive)
same,z-score,[15],-1.34 (inactive)
same,z-score,[16],0.344 (inactive)
same,z-score,[17],0.927
same,z-score,[18],0.135 (inactive)
same,z-score,[19],0.378 (inactive)
same,z-score,[20],-0.0307
